Reference: PubChem BioAssay AID463173 (ICCB-Longwood Screening Facility, Harvard Medical School, 2010)
Out of some 52,000 compounds screened, about 4,300 (8.3%) were called active. Rule as the data show it: active = survival mostly below about 52% (no sharp cut-off); inactive = mostly above about 56%. The entries come from a sample that favours actives as a whole.

tested on: DeltatarO mutant; test: growth inhibition of S. aureus wild type versus tarO mutant, primary screen, teichoic acid synthesis inhibitors, RN4220, OD600 (AID 463173); settings: OD600, 18 h, active compounds read low, screened at 18.75 µg/mL (by protocol)

Compound | survival
CCOCCCNC(=O)c1ccc(NC(=O)N2CCCCc3ccccc32)cc1 | 89% (inactive)
CCOC(=O)c1c(CC(C)C)csc1NC(C)=O | 71% (inactive)
O=C(O)c1ccc(/C=N/n2cnnc2)cc1 | 111% (inactive)
Cc1ccc(-n2c(=O)c3ccc(C(=O)NCc4ccco4)cc3n(Cc3ccc(Cl)cc3)c2=O)cc1 | 77% (inactive)
CCCCOc1ccc(C2C(=O)N(C3CCCCC3)CC(=O)N2CCCC)cc1 (centres undefined) | 89% (inactive)
Cc1cccc(NC(=O)Cn2c(=O)n(CCc3ccccc3)c(=O)c3sc4ccccc4c32)c1 | 105% (inactive)
Cc1ccccc1CSc1nc2cc(C(=O)NC3CCCC3)ccc2c(=O)n1Cc1ccccc1 | 107% (inactive)
Cc1ccc2onc(CC(=O)N3CCN(c4ccc(F)cc4)CC3)c2c1 | 41% (active)
O=C(CCS(=O)(=O)c1cc(Br)cc2c1N(C(=O)C1CC1)CC2)N1CCN(c2cccc(C(F)(F)F)c2)CC1 | 59% (inactive)
O=C(NCc1ccco1)C(c1cccs1)N(C(=O)C1COc2ccccc2O1)c1cccc(O)c1 (centres undefined) | 63% (inactive)
CSc1ccc(CCNC(=O)CCCn2c(=O)c3cccn3c3ccccc32)cc1 | 42% (active)
CCNc1cc(N2CCN(C3CCCCC3)CC2)c2noc3c2c1C(=O)c1ccccc1-3 | 73% (inactive)
O=C1CC(c2ccccc2)Cc2[nH]c(=O)c(-c3nc(-c4ccc(Cl)cc4)cs3)cc21 (centres undefined) | 72% (inactive)
CCCc1cnc2c(c1SCC(=O)Nc1ccc([N+](=O)[O-])cc1)c(=O)n(C)c(=O)n2C | 66% (inactive)
Cc1cccc(CNC(=O)c2oc3c(c2C)-c2nn(Cc4cccc(Cl)c4)cc2CC3)c1 | 97% (inactive)
CCOc1ccccc1NC(=O)C1CCCN(c2ncnc3onc(-c4ccc(F)cc4)c23)C1 (centres undefined) | 85% (inactive)
Cc1cccc(-c2noc(CCCC(=O)NCc3ccco3)n2)c1 | 42% (active)
Fc1ccc(Cc2cn3cc(-c4ccc(F)cc4)nc3s2)cc1 | 61% (inactive)
CC(C)COc1ccc(C(=O)Nc2onc3c2CCCC3)cc1 | 103% (inactive)
Fc1ccccc1-n1ncc2c1ncn1nc(Cc3ccccc3)nc21 | 74% (inactive)
CCC(CC)c1nn2c(=O)cc(COc3ccc(NC(=O)c4ccccc4Cl)cc3)nc2s1 | 94% (inactive)

Compound | survival
CC1CCN(c2oc(-c3cccs3)nc2S(=O)(=O)c2ccccc2)CC1 | 35% (active)
CCn1c(=O)c(C(=O)Nc2ccc(Cl)cn2)c(O)c2ccccc21 | 95% (inactive)
CC(C)(C)c1ccc(CN(Cc2ccco2)c2cnc(S(C)(=O)=O)nc2C(=O)Nc2ccc(F)cc2)cc1 | 102% (inactive)
COc1ccc(Cl)cc1NC(=O)c1cc(S(=O)(=O)NC2CCCCCC2)ccc1F | 71% (inactive)
CCOC(=O)Cn1c(=O)n(C2CCCCC2)c2nc(-c3ccc(OCC)cc3)nc(C(N)=O)c21 | 86% (inactive)
c1ccc2c(NC3CCCC3)nc(N3CCNCC3)nc2c1 | 26% (inactive)
COCCNC(=O)C(=O)NCC(c1cccnc1)N1CCN(c2ccccc2OC)CC1 (centres undefined) | 64% (inactive)
COc1ccc(-c2nnc(SCC(=O)N(C)C3CCCCC3)o2)cc1OC | 86% (inactive)
CCOC(=O)Nc1cccc(C(=O)O)c1 | 71% (inactive)
COc1ccc(Br)cc1CNC(=O)c1cc(=O)[nH]c2ccc(S(=O)(=O)N3CCCCC3C)cc12 (centres undefined) | 82% (inactive)
COCCNC(=O)c1c(NC(=O)c2cc(=O)c3cc(Cl)ccc3o2)sc2c1CCCC2 | 49% (inactive)
CCN(c1ccc(OC)cc1)S(=O)(=O)c1nnc(NC(=O)COc2ccc(F)cc2)s1 | 70% (inactive)
COc1cccc(N2CC(NC(=O)COc3ccc4ccccc4c3)CC2=O)c1 (centres undefined) | 107% (inactive)
CCn1cc2nc(SCc3cc(C)ccc3C)n(Cc3ccc(C)cc3)c(=O)c2n1 | 69% (inactive)
CCCOc1ccc(C(=O)Nc2sc3c(c2C(=O)OCC)CCCCC3)cc1 | 24% (active)
COc1cccc(CNC(=O)C2CCCN(S(=O)(=O)c3ccc4c(ccn4C)c3)C2)c1 (centres undefined) | 124% (inactive)
COc1ccc(-c2[nH]c(-c3ccc(F)cc3)nc2SCC(=O)Nc2ccc(OC)c(OC)c2)cc1 | 53% (inactive)
COc1ccccc1Nc1nc2ccc(Cl)cc2nc1-n1nc(C)cc1C | 133% (inactive)
Cc1ccc2c(c1)nnn2C1CCN(CC(=O)N(c2ccccc2)c2ccccc2)CC1 | 98% (inactive)
CCc1ccc2[nH]c(=O)c(CN(CCCN3CCOCC3)C(=S)NC)cc2c1 | 88% (inactive)
COc1ccc(C(C)=O)cc1CSc1nc(NCc2ccc(Cl)cc2)c2ccccc2n1 | 8% (active)

Compound | survival
CC(C)c1ccc(C2Sc3ccccc3NC3=C2C(=O)c2ccccc23)cc1 (centres undefined) | 85% (inactive)
Cc1ccc(Cn2c(CCCNC(=O)c3ccco3)nc3ccccc32)cc1 | 77% (inactive)
Cc1ccc(N2CCN(S(=O)(=O)c3ccc(F)c(C(=O)Nc4ccc(Cl)cc4Cl)c3)CC2C)cc1 (centres undefined) | -4% (active)
CCOC(=O)c1sc(N2N=C(C)CC2=O)nc1C | 76% (inactive)
CCN(CC)S(=O)(=O)c1ccc2c(c1)N(CC(=O)N1CCN(c3cccc(C(F)(F)F)c3)CC1)C(=O)CO2 | 68% (inactive)
Cc1ccc(NC(=O)CCn2cnc3onc(-c4ccc(F)cc4)c3c2=O)c(Br)c1 | 102% (inactive)
COc1ccc(N2CCN(C(=O)Nc3ccc(Cl)cc3)CC2)cc1 | 168% (inactive)
O=C(c1ccc2c(c1)N(Cc1cccc(Cl)c1)C(=O)c1ccccc1S2(=O)=O)N1CCc2ccccc21 | 0% (active)
CCCOc1ccc(C2C(=O)N(C3CCCCC3)CC(=O)N2C2CCCCC2)cc1OC (centres undefined) | 91% (inactive)
Cn1c(C(=O)N(Cc2ccccc2)C(C)(C)C)cc2sccc21 | 109% (inactive)
COc1ccc(NC(=O)CCCN2C(=O)COc3ccc(C)cc32)cc1OC | 119% (inactive)
Cc1ncc(CO)c2c1Oc1nc(-c3ccccc3Cl)nc(SCc3ccccc3F)c1C2 | 72% (inactive)
CCOc1cc(-c2nc(-c3ccc(Br)cc3)no2)cc(OCC)c1OCC | 118% (inactive)
Fc1ccccc1N1CCN(c2ncc3c(n2)CCN(Cc2ccc(Br)s2)C3)CC1 | 66% (inactive)
COc1ccc(OC)c(NC(=O)CSc2nc3ccccc3nc2N2CCCCC2)c1 | 5% (active)
COC(=O)c1ccc(NC(=O)CC2C(=O)N(c3cccc(OC)c3)C(=O)N2Cc2cccc(OC)c2)cc1 (centres undefined) | 105% (inactive)
Cc1ccccc1OCCn1cc(C(=O)c2ccco2)c2ccccc21 | 44% (inactive)
CC(C)NC(=O)C1CC(=O)N(c2ccc(Oc3ccccc3)cc2)C1 (centres undefined) | 87% (inactive)
CCc1ccc2ncc(C(=O)c3ccc(C)c(C)c3)c(N3CCC(C(N)=O)CC3)c2c1 | 86% (inactive)
COc1ccc(CNC(=O)c2cc3oc4ccccc4c3n2C)cc1OC | 43% (active)
O=C(O)CSc1c2c(nc3cc(C(=O)Nc4ccc(F)c(Cl)c4)ccc13)CCC2 | 88% (inactive)

Compound | survival
Cc1cc(C)cc(OCC(=O)NCCN2CCOCC2)c1 | 67% (inactive)
CCOc1ccc(CCNC(=O)c2cc3c(s2)-c2c(C)cccc2OC3)cc1 | 98% (inactive)
OCc1cnc(SCc2ccccc2F)n1Cc1ccc(F)cc1 | 87% (inactive)
O=C(O)c1c(-c2ccccc2)oc2ccc(OCc3c(F)cccc3Cl)cc12 | 29% (active)
Cc1ccc(Nc2cc(C(=O)NC3CCCC3)c3ccccc3n2)c(C)c1 | 77% (inactive)
Cc1cc(C)cc(NC(=O)CSc2nnc(CNC(=O)c3c(F)cccc3Cl)o2)c1 | 132% (inactive)
COC(=O)c1ccc(CSc2nc3ccncc3n2Cc2ccc(F)cc2)cc1 | 93% (inactive)
O=C(Cn1c(=O)c(CNc2ccccc2)cc2cc3c(cc21)OCCO3)Nc1ccccc1Cl | 131% (inactive)
COc1ccc(NC(=O)c2noc3c2CCCC3)cc1Cl | 83% (inactive)
Cc1ccc(C)c(N2CCN(C(=O)c3cc4c(=O)n(Cc5ccccc5)ccc4nc3C)CC2)c1 | 78% (inactive)
Fc1ccc(C(c2nnc(-c3ccccc3)o2)N2CCN(c3ccccc3)CC2)c(Cl)c1 (centres undefined) | 84% (inactive)
COc1ccc(N(C(=O)c2ccc(Cl)cc2)S(=O)(=O)c2ccc(C)cc2)cc1 | 68% (inactive)
O=C(NCc1cccc(Br)c1)c1cccn1-c1nnc(N2CCCCC2)s1 | 78% (inactive)
COc1ccccc1Nc1c2c(nc3ccc(NC(=O)c4cccc(OC)c4OC)cc13)CCCC2 | 46% (active)
COc1ccc(NC(=O)CSc2ncc(-c3ccc(Cl)cc3)[nH]2)cc1OC | 78% (inactive)
COC(=O)CC1Oc2ccc(C)cc2-n2cc(-c3ccc(F)cc3)nc21 (centres undefined) | 56% (active)
CN(C)c1ccc(CNC(=O)C2CCN(S(=O)(=O)c3cn(C)cn3)CC2)cc1 | 0% (active)
CCN1C2OC(C3OC4C(O3)N(CC)S(=O)(=O)N4CC)OC2N(CC)S1(=O)=O (centres undefined) | 73% (inactive)
COc1ccc2oc(=O)c(C(=O)NCCc3c(C)[nH]c4c(C)cccc34)cc2c1 | 47% (active)
Cn1c(=O)oc2cc(S(=O)(=O)CCC(=O)N3CCN(c4cccc(Cl)c4)CC3)ccc21 | 81% (inactive)
CCOc1ccc(CNC(=O)c2ccc3c(c2)nc2n3CCOC2)cc1 | 90% (inactive)
